The panel holds about 83,000 compounds, 20% with a hit somewhere; the sample as a whole holds those more often.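 Method: cells in 96-well plates; compound added at one concentration; 48 h incubation; percent growth measured; values under 10 scored active.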 A number with no mark means an inactive call. Activity calls are given as the source filed them.
How the values were obtained:
Experiment in all cases: NCI-60 one-dose screen, 48 h (100 = growth as untreated, 0 = no growth, -100 = all killed)
Settings in all cases: 10 µM unless noted
HCT-15 colon = tested on: HCT-15 colon
HT29 colon = tested on: HT29 colon
SNB-75 CNS = tested on: SNB-75 CNS
SNB-19 CNS = tested on: SNB-19 CNS
U251 CNS = tested on: U251 CNS
PC-3 prostate = tested on: PC-3 prostate
SK-MEL-5 melanoma = tested on: SK-MEL-5 melanoma
UACC-62 melanoma = tested on: UACC-62 melanoma
LOX IMVI melanoma = tested on: LOX IMVI melanoma
SK-MEL-28 melanoma = tested on: SK-MEL-28 melanoma

SMILES | growth (HCT-15 colon) | growth (HT29 colon) | growth (SNB-75 CNS) | growth (SNB-19 CNS) | growth (U251 CNS) | growth (PC-3 prostate) | growth (SK-MEL-5 melanoma) | growth (UACC-62 melanoma) | growth (LOX IMVI melanoma) | growth (SK-MEL-28 melanoma)
Cc1cccc(-c2nc(C(C)C)sc2-c2ccnc(NCCCNS(=O)(=O)c3ccc(Cl)cc3)c2)c1 | 36.5% | 16.9% | 97.5% | 89.6% | 73% | 50% | 87.6% | 96.4% | 75% | 90.6%
O=C1c2cccnc2C(=O)c2c1c(C(=O)OCCc1ccccn1)c1ccccn21 | -75.9% (active) | -75% (active) | -85.3% (active) | -38.7% (active) | -82.5% (active) | -3.59% (active) | -94.2% (active) | -55.6% (active) | -50% (active) | -33.3% (active)
COc1ccc(-c2cc(-c3cc(OC)ccc3OC)nc(SCC(C)=O)c2C#N)cc1 | 52.7% | 81.8% | 42.7% | 75.8% | 74.4% | 56.2% | 65.7% | 67.1% | 57.9% | 68%
O=C(OCc1ccc2c(Cl)cc(Cl)c(O)c2n1)N1CCN(C(=O)c2cc3ccccc3[nH]2)CC1 | 22.2% | 59.3% | 36.3% | 24.5% | 13.6% | 24.9% | 25.1% | -2.56% (active) | 24.6% | 39.2%
CC1(/C=C/c2ccc(-c3ccccc3)cc2)CCn2cnc3ncnc(c32)N1O (stereo not given) | 21.5% | 30% | 36.3% | 26.7% | 24.7% | 42.4% | -6.47% (active) | 0.915% (active) | 9.21% (active) | 29.7%
CNC(=O)NCC1OC(n2cnc3c(NC(=O)Nc4ccccc4)ncnc32)C2OC(=O)CC12 (stereo not given) | 92.2% | 110% | 96.7% | 103% | 96.2% | 99.8% | 110% | 99.2% | 62.7% | 107%
O=CN1N=C(c2cccc(Nc3ccnc4cc(Cl)ccc34)c2)CC1c1ccc(Cl)cc1 (stereo not given) | 29.5% | -24.8% (active) | -17.4% (active) | 49% | 18.9% | 23.1% | 12.7% | 32.4% | 24.2% | 52.7%
C[C@H]1[C@H](C)CC[C@]2(C(=O)NCCNCCN)CC[C@]3(C)C(=CC[C@@H]4[C@@]5(C)CCC(=O)C(C)(C)[C@@H]5CC[C@]43C)[C@H]12 | 13.1% | 4.06% (active) | 65% | 71.6% | -28.6% (active) | 38.5% | 85.3% | 77.5% | -76.7% (active) | 81.5%
CC(=O)c1sc(-c2ccc(F)cc2)cc1O | 97.7% | 105% | 89% | 103% | 100% | 93.9% | 100% | 100% | 97.4% | 110%
CC(=O)O[C@H]1CC[C@]2(C)[C@H]3CC=C4[C@@H]5CC(C)(C)CC[C@]5(C(=O)N5CCN(CCC#N)CC5)CC[C@@]4(C)[C@]3(C)CC[C@H]2C1(C)C | 20.3% | 12.4% | 53.8% | 63.2% | 12.4% | 19.5% | 7.89% (active) | 38% | 20% | 52.2%
O=C(Cn1nc(-c2cccc3ccccc23)ccc1=O)NCc1cccc(Cl)c1 | 28.9% [50 µM] | 43% [50 µM] | 74.3% [50 µM] | 45.3% [50 µM] | 35% [50 µM] | 19.6% [50 µM] | 5.82% [50 µM] (active) | 35.2% [50 µM] | 28.6% [50 µM] | 56% [50 µM]
O=C(NC1CCC(Br)CC1)C1CCCC(S(=O)(=O)NC2CCCCC2)C1 (stereo not given) | 18.8% [25 µM] | 28.7% [25 µM] | 27.4% [25 µM] | 26.8% [25 µM] | 18.5% [25 µM] | 4.26% [25 µM] (active) | -68% [25 µM] (active) | 9.41% [25 µM] (active) | 15.8% [25 µM] | 24.7% [25 µM]
CN(C)c1ccc(CNCCO)cc1 | 106% | 69.1% | 101% | 98.5% | 89.4% | 68.5% | 99.9% | 90.2% | 102% | 81.7%
N#Cc1c(-c2ccccc2)nc2c(c(-c3ccc(Cl)cc3)nn2-c2ccccc2)c1-c1ccc([N+](=O)[O-])cc1 | 99.4% | 93.5% | 88.3% | 90.9% | 95.3% | 88.7% | 99.2% | 86.5% | 94.7% | 102%
Cc1ccc(-c2nc(SCC(=O)N3CCN(c4cc5c(cc4F)c(=O)c(C(=O)O)cn5C4CC4)CC3)nc(Cl)c2C#N)cc1 | 99.8% | 103% | 103% | 94.7% | 106% | 99.5% | 101% | 94.7% | 97.2% | 106%
COC12C=C/C(=C(/C(=O)OCc3csc(SC)n3)C(=O)CCCCCCCCC3(OC)C=C/C(=C(/C(=O)OCc4cnc(SC)s4)C(=O)CCCCCCCC1)O3)O2 (stereo not given) | 76.8% | 27.5% | 98.3% | 47.3% | 36.9% | 27.4% | 11.3% | 6.98% (active) | -22.9% (active) | 36.3%
CCCn1c(=S)sc2c(NNC(C)=O)nc(C)nc21 | 90.2% | 103% | 89.9% | 92.4% | 91.1% | 90.3% | 96.4% | 93% | 87% | 141%
[N-]=[N+]=NCC1OC(n2cnc3c(NC(=O)Nc4ccccc4)ncnc32)C2OC(=O)CC12 (stereo not given) | 91.2% | 109% | 93.7% | 106% | 110% | 97.4% | 106% | 107% | 93.2% | 118%
O=C1C=C(SCCO)C(=O)c2ccccc21 | -68.5% (active) | 95.7% | -83.9% (active) | 15% | -37.2% (active) | 62.3% | -98% (active) | 22.3% | -57.5% (active) | 42.9%
N#Cc1ccc(O)c(C2=NCC(c3ccc(-c4ccccc4)cc3)O2)c1 (stereo not given) | 24.6% | 18.1% | 26.2% | 18% | 4.51% (active) | 25.5% | 3.96% (active) | -5.35% (active) | 11.8% | 23.7%
Cc1ccc(C)c2c1sc1nc(N3CCOCC3)c(C#N)c(=O)n12 | 102% | 97.2% | 53.2% | 96.3% | 58.9% | 18.5% | 88.5% | 90.2% | 67% | 103%
NC(=O)c1ccccc1OCC(=O)Nc1ccc(Cl)c(Cl)c1 | 102% | 113% | 83.3% | 93.2% | 97.3% | 106% | 99.9% | 83.3% | 108% | 107%
O=C(O)CCCCCCCCCCN1C(=O)/C(=C2/C(=O)N(CC(=O)O)c3ccc(Br)cc32)SC1=S | 44.2% | 100% | 92.5% | 99.9% | 72% | 74.8% | 81.2% | 80.3% | 78.2% | 104%
CCOC(=O)c1cn2ncnc(Oc3ccc(NC(=O)NC4CC4)c(Cl)c3)c2c1C | 81.7% | 95.1% | 83.8% | 89% | 80.7% | 89.2% | 88.7% | 77.8% | 85.4% | 107%
CCNC(=O)N1CCc2c(Br)c3c(c(OC)c2C1Cc1ccc(OC)cc1)OCO3 (stereo not given) | 24.6% | 14.4% | -7.7% (active) | 49.7% | 32.3% | 27.9% | 28.9% | 20.7% | 32.6% | 55.9%
Nc1cc(-c2ccc(Cl)cc2)nn1-c1nnc(/C=C/c2ccco2)c(=O)[nH]1 | 38.1% | 44.2% | 67.3% | 57.8% | 50.6% | 52.6% | 46% | 52.5% | 49.9% | 66.4%
